From PubChem BioAssay AID720494 (Broad Institute, 2013)
The other results are listed elsewhere or left out. The source made the active and inactive calls. No cut-off is given here; in the data, nearly all actives have AC50 up to about 14 µM.

Experiment: compounds quenching or disrupting AlphaScreen beads readout – biochemical, cherry-picked samples, luminescence, artefact control, dose response (AID 720494)
Settings: AlphaScreen interference counter-screen, signal luminescence; series mostly up to 12 µM

Which AC50 does the source give for COc1ccc(N2CCN(C3CCCCC3NS(=O)(=O)c3ccccc3)CC2)cc1 (stereo not drawn) here?
Its AC50 is “inactive”.

With COc1ccc(-c2ccc3[nH]c4c(c3c2)CCN2C[C@H]3[C@H](C)ON(C)[C@H]3C[C@@H]42)cc1 as the compound, how does the AC50 read?
Its AC50 is “inactive”.

With COc1ccc2[nH]c3c(C)c4cc[n+](C)cc4c(C)c3c2c1 as the compound, how does the AC50 read?
Its AC50 is “inactive”.

For CN(C)CCNC(=O)c1cccc(-c2cnc3c(NC=O)cc(-c4cccc(C(F)(F)F)c4)cn23)c1, which AC50 is on record?
The AC50 was “inactive”.

For Cc1cc(N=Nc2ccc3ccccc3c2)ccc1O, which AC50 is on record?
The AC50 was 11.2 µM (active).

With C[C@H]1CN([C@@H](C)CO)C(=O)c2c(c3ccccc3n2C)-c2ccccc2CO[C@@H]1CN(C)Cc1ccc2c(c1)OCCN2C as the compound, how does the AC50 read?
The AC50 was “inactive”.

With CCN(CC)CCOc1ccc2c(c1)C(=NNC(=O)c1ccccn1)c1cc(OCCN(CC)CC)ccc1-2 as the compound, how does the AC50 read?
Its AC50 is “inactive”.

For COc1ccc2sc(N(CCCN(C)C)C(=O)c3ccc(S(=O)(=O)N(C)C4CCCCC4)cc3)nc2c1, which AC50 is on record?
The AC50 was “inactive”.

With O=C(NCCc1cccc(F)c1)C1CCCN(c2nc3ccccc3s2)C1 (stereo not drawn) as the compound, how does the AC50 read?
The AC50 was “inactive”.

Which AC50 does the source give for Cc1c(C)n(Cc2ccc(Cl)cc2)c2ccc(C(=O)NCCCN3CCOCC3)cc12 here?
Its AC50 is “inactive”.

With Cc1ccc(NC(=S)N(CCCN2CCCC2)Cc2cccn2Cc2ccc(Cl)cc2)cc1 as the compound, how does the AC50 read?
The AC50 was “inactive”.

For COc1ccc2c(c1)c(=Cc1ccc(N(C)C)cc1)c1cc(-c3ccccc3)[n+](C)n12, which AC50 is on record?
Its AC50 is 3.02 µM (active).

With Cc1ccc(Nc2cc(C)nc3c(C)ccc([N+](=O)[O-])c23)cc1 as the compound, how does the AC50 read?
Its AC50 is “inactive”.
